{"source": "PubChem BioAssay AID463173", "about": "(ICCB-Longwood Screening Facility, Harvard Medical School, 2010)", "note": "The campaign covered roughly 52,000 compounds. About 4,300 (8.3%) were called active. Rule as the data show it: active = survival mostly below about 52% (no sharp cut-off); inactive = mostly above about 56%. Many of the other results were omitted from the sample, so actives are more common in it than they were.", "data": [{"test_system": "DeltatarO mutant", "experiment": "growth inhibition of S. aureus wild type versus tarO mutant, primary screen, teichoic acid synthesis inhibitors, RN4220, OD600 (AID 463173)", "settings": "OD600, 18 h, active compounds read low, screened at 18.75 µg/mL (by protocol)", "values": [{"compound": "CCN(C(=O)Cn1c(=O)n(-c2ccccc2)c(=O)c2ccc(C(=O)NCc3ccc4c(c3)OCO4)cc21)c1cccc(C)c1", "survival": "84% (inactive)"}, {"compound": "O=C(COc1ccc(F)cc1)Nc1ccc2nc(SCCOc3ccccc3)sc2c1", "survival": "87% (inactive)"}, {"compound": "Cc1cc(C)c(/C=C/c2onc(C)c2S(=O)(=O)N2CCC(C(=O)Nc3ccc(Cl)c(C(F)(F)F)c3)CC2)c(C)c1", "survival": "67% (inactive)"}, {"compound": "Cc1cccc(-c2nc3ccccc3n2Cc2ccccc2)c1", "survival": "0% (active)"}, {"compound": "CCc1c(C)c2ccc(O)c(CN3CCN(c4ccc(OC)cc4)CC3)c2oc1=O", "survival": "55% (inactive)"}, {"compound": "CCOC(=O)c1cc2c(=O)n3ccccc3nc2n(CC2CCCO2)c1=NC(=O)c1ccccc1OCC", "note": "(configuration not stated)", "survival": "51% (inactive)"}, {"compound": "NCCSC1CC(=O)N(c2ccc(Cl)cc2)C1=O", "note": "(configuration not stated)", "survival": "88% (inactive)"}, {"compound": "CCCc1nn2c(=O)cc(COC(=O)c3ccco3)nc2s1", "survival": "77% (inactive)"}, {"compound": "CCOc1ccccc1NC(=O)c1c2c(nc3ccccc13)C(=O)N(C1CCCCC1)C2", "survival": "55% (inactive)"}, {"compound": "CCCC(=O)Nc1nnc(S(=O)(=O)N2CCCCCC2)s1", "survival": "91% (inactive)"}, {"compound": "O=C(Cn1c(=O)n(Cc2ccc3c(c2)OCO3)c(=O)c2ccc(C(=O)NC3CCCCC3)cc21)Nc1ccccc1F", "survival": "76% (inactive)"}, {"compound": "Cc1cccc(C)c1NC(=O)CCC(=O)O", "survival": "76% (inactive)"}, {"compound": "Cc1cc(Nc2cccc(Cl)c2)nc2ccc(NC(=O)c3cccc(N(C)C)c3)cc12", "survival": "106% (inactive)"}, {"compound": "CC(C)c1ccc2c(c1)NC(c1ccc(F)cc1)=NC(c1cccs1)=N2", "survival": "45% (active)"}, {"compound": "O=c1c2sc3ccccc3c2n(Cc2cccc(C(F)(F)F)c2)c(=O)n1Cc1ccccc1", "survival": "67% (inactive)"}, {"compound": "COC(=O)c1cc2sc(C)cc2n1Cc1cccc(OC)c1", "survival": "1% (active)"}, {"compound": "Cc1cccc(NC(=O)c2ccc3c(O)c(S(=O)(=O)c4ccccc4)c(=O)[nH]c3c2)c1C", "survival": "88% (inactive)"}, {"compound": "Cc1ccc(OCc2nc3ccccc3n2Cc2ccccc2Cl)cc1", "survival": "-8% (active)"}, {"compound": "CC(=O)Nc1nonc1-c1nnc(SCC(=O)Nc2ccc(C)c(Cl)c2)n1-c1ccccc1", "survival": "49% (inactive)"}, {"compound": "Clc1cccc(CSc2nc(NCCc3ccccc3)c3ccccc3n2)c1", "survival": "102% (inactive)"}, {"compound": "COc1ccc(-n2c(SCC(=O)NCc3ccc(C)cc3)nc3n[nH]c(C)c3c2=N)cc1", "survival": "87% (inactive)"}, {"compound": "CCSc1ncc(Cl)c(C(=O)Nc2c(C(=O)Nc3ccc(Cl)cc3)oc3ccccc23)n1", "survival": "105% (inactive)"}, {"compound": "Cc1ccc(S(=O)(=O)c2cn(Cc3cccc(C)c3)c3cc4c(cc3c2=O)OCO4)cc1", "survival": "101% (inactive)"}, {"compound": "CCOC(=O)c1cccc(Nc2c3c(nc4ccccc24)CCC3)c1", "survival": "68% (inactive)"}, {"compound": "Cc1nc2nc(NCc3ccccc3Cl)[nH]n2c(=O)c1Cc1ccccc1", "survival": "83% (inactive)"}, {"compound": "COc1ccc(Br)cc1CNC(=O)CN1C(=O)CCCc2ccccc21", "survival": "80% (inactive)"}, {"compound": "COc1ccc2nc(N(Cc3cccnc3)C(=O)COc3ccccc3)sc2c1", "survival": "90% (inactive)"}, {"compound": "Cc1ccc2c(=O)cc(C(=O)Nc3ccc(S(=O)(=O)N(C)Cc4ccccc4)cc3)oc2c1C", "survival": "92% (inactive)"}, {"compound": "CCCCC(=O)Nc1ccc2nc(SCC(=O)N3CCOCC3)sc2c1", "survival": "87% (inactive)"}, {"compound": "Cc1ccc(Cl)cc1NC(=O)Cn1c(=O)n(CCC(=O)N2CCc3ccccc3C2)c(=O)c2ccccc21", "survival": "102% (inactive)"}, {"compound": "CCCCN(C)CC(O)Cn1cc(/C=C/C(=O)c2ccc(Br)cc2)c2ccccc21", "note": "(configuration not stated)", "survival": "0% (active)"}, {"compound": "CCc1ccccc1NC(=O)Cn1nnc(C(=O)NCc2cccs2)c1N", "survival": "94% (inactive)"}, {"compound": "CCOc1ccc(CCNC(=O)CCCn2c(=O)c3cccn3c3ccccc32)cc1", "survival": "72% (inactive)"}, {"compound": "Cc1ccc(CN2C(=O)C(O)(c3c(C)[nH]c4ccccc34)c3ccccc32)cc1", "note": "(configuration not stated)", "survival": "101% (inactive)"}, {"compound": "Cc1ccc(Cn2c(CNS(=O)(=O)c3ccc(F)c(Cl)c3)nc3cccnc32)cc1", "survival": "126% (inactive)"}, {"compound": "O=C(C1CCN(c2nc3ccccc3[nH]2)CC1)N1CCN(c2ccccc2)CC1", "survival": "89% (inactive)"}, {"compound": "Cc1cc(C)nc(NC(=O)C(c2ccccc2)c2ccccc2)n1", "survival": "115% (inactive)"}, {"compound": "CCCCC(CC)Cn1c(Oc2ccccc2)nc2c1c(=O)n(C)c(=O)n2C", "note": "(configuration not stated)", "survival": "-15% (active)"}, {"compound": "COc1ccc(CNC(=O)CCCn2nc(C)c3c(C)n(-c4ccc(C)cc4)nc3c2=O)cc1OC", "survival": "74% (inactive)"}, {"compound": "Cc1c(Cl)cccc1NC(=O)CN(CCc1ccccc1)S(=O)(=O)c1ccccc1", "survival": "49% (inactive)"}, {"compound": "O=C(Nc1ccccc1C(=O)OCc1cc(=O)n2ccsc2n1)c1ccccc1Cl", "survival": "60% (inactive)"}, {"compound": "Cc1ccccc1S(=O)Cc1ccc(C(=O)NCc2ccccc2Cl)o1", "note": "(configuration not stated)", "survival": "73% (inactive)"}, {"compound": "Cc1cccc(C)c1NC(=O)CN(C)S(=O)(=O)c1ccc2c(c1)n(C)c(=O)c(=O)n2C", "survival": "89% (inactive)"}, {"compound": "CCCC1=Nc2cc(C(=O)N3CCC(C)CC3)ccc2Sc2ccc(C)cc21", "survival": "97% (inactive)"}, {"compound": "CCN(CC)C(=O)c1sc2c(c1C)c(=O)n(CCc1ccccc1)c(=O)n2Cc1cccc(Cl)c1", "survival": "102% (inactive)"}, {"compound": "CN(C(=O)c1c[nH]c2ccc(S(=O)(=O)Nc3cccc(C(F)(F)F)c3)cc2c1=O)C1CCCCC1", "survival": "72% (inactive)"}, {"compound": "CCn1c(C(=O)NCc2ccc(OC(C)C)cc2)cc2oc3ccccc3c21", "survival": "33% (active)"}, {"compound": "C#CCOc1ccc(C2C3=C(CCCC3=O)N(CCC(=O)O)C3=C2C(=O)CCC3)cc1", "survival": "70% (inactive)"}, {"compound": "Cc1c(NC(=O)c2ccc(Br)o2)cccc1-c1nc2ccccc2o1", "survival": "60% (inactive)"}, {"compound": "CCOC(=O)c1ccc(NC(=O)C2CC(=O)NC(=Nc3ccc(C)c(C)c3)S2)cc1", "note": "(configuration not stated)", "survival": "47% (active)"}, {"compound": "CCN(c1ccccc1)c1nnc(NC(=O)Nc2ccc(Br)c(C)c2)s1", "survival": "89% (inactive)"}, {"compound": "Cc1ccc(NC(=O)[C@@H](c2ccccc2)N2Cc3ccccc3C2=O)cc1", "survival": "71% (inactive)"}, {"compound": "Cc1cccc(N2CCN(C(=O)Cc3c(C(=O)O)c(C)cn3C)CC2)c1C", "survival": "96% (inactive)"}, {"compound": "Cc1ccc(NC(=O)C(Cc2ccccc2)NS(=O)(=O)c2ccc3c(c2)c(=O)n(C)c(=O)n3C)cc1", "note": "(configuration not stated)", "survival": "64% (inactive)"}, {"compound": "Cc1nc2ccccc2c2nc(N)nn12", "survival": "85% (inactive)"}, {"compound": "CCOc1ccc(N2CC(NC(=O)c3ccc(S(=O)(=O)N4CCOCC4)cc3)CC2=O)cc1", "note": "(configuration not stated)", "survival": "47% (active)"}, {"compound": "CCOC(=O)C1CCN(C(=O)c2ccc3c(=O)n4nc(Nc5cc(C)ccc5C)sc4nc3c2)CC1", "survival": "84% (inactive)"}]}]}
